Unmarked numbers belong to inactive results. Active and inactive are the calls of the source. The call rests on the fitted dose curve; in most records, active means well fitted curve in the direction sought with a large enough effect in the repeat runs; inconclusive means weak or mixed curves; inactive means flat fitted curve, though single readings scatter.
Experiment: qHTS assay to test for compound auto fluorescence at 460 nm (blue) in HEK293 cells (AID 720678)
Details: blue autofluorescence 405/460 nm; series mostly up to 91.3 µM; fluorescence, % of triamterene: at the top concentration
Excerpt: National Center for Advancing Translational Sciences [NCATS]
NIH Chemical Genomics Center [NCGC]
U.S. Environmental Protection Agency [EPA]
National Institutes of Environmental Health Sciences [NIEHS]
National Toxicology Program [NTP]
U.S. Food and Drug Administration [FDA]
Compound auto fluorescence often interferes with screening of the compound library against various biological targets and signaling pathways. Some of these compounds may have fluorophoric properties. Such properties may interfere with the assay outputs resulting in false positives and/or negatives. To decrease such complications and ensure the compound activities are relevant in terms of biological response, the Tox21 10K compound library was screened for auto fluorescence.
From the fluorophores used as reporter signals in our screening assays, the auto fluorescence equivalencies of compounds against three fluorophores have been evaluated: Triamterene, Fluorescein and Rose Bengal sodium for blue, green and red fluorescence, respectively. The fluorescence intensities were measured using Excitation/Emission wavelengths at 405/460nm, 485/535nm and 540/590nm for blue, green and red labels, respectively. This assay includes the blue fluorescence data.
Tox21 Assay Protocol Summary:
2,000 HEK293 cells in 5 uL of culture medium containing 10% dialyzed FBS per well were dispensed into black wall/clear bottom 1536-well plates using a Multidrop Combi Dispenser (Thermo Scientific). The assay plates were incubated for 4-5 hr at 37C to allow cell attachment to the well bottom, followed by the transfer of 23 nL compound or DMSO vehicle by a pintool work station (Kalypsys, San Diego, CA). After the assay plates were incubated overnight at 37C and 5% CO2, fluorescence intensities in the assay plates were measured by an Envision (PerkinElmer, Shelton, CT) plate reader using three labels for measuring blue, green and red fluorescence at […] 460, 535 and 590nm respectively.
On the % scale 0 is the no-effect control and ±100 the full control effect; potency means the concentration at half of the fitted maximal effect; tags describe the fitted curve by direction and shape or compound fluorescence and quenching.

SMILES	fluorescence, % of triamterene	Potency
CC(C)CCCCCCCOP(=O)(Oc1ccccc1)Oc1ccccc1	-0.0446%	–
CCCCCCCCCCCCBr	0.0103%	–
O=[N+]([O-])c1c2ccccc2cc2ccccc12	1%	–
CC(C)(C)C(O)/C(=C\c1ccc(Cl)cc1Cl)n1cncn1 (stereo not given)	-0.0091% [at 95.7 µM]	–
C[C@]12Cc3nonc3C[C@@H]1CC[C@@H]1[C@@H]2CC[C@@]2(C)[C@H]1CC[C@]2(C)O	0.204% [at 46 µM]	–
CSCCCN=C=S	0.0175%	–
CCc1nn(C)c(C(=O)NCc2ccc(C(C)(C)C)cc2)c1Cl	0.0404%	–
O=[N+]([O-])c1ccc(Oc2ccc(C(F)(F)F)cc2[N+](=O)[O-])cc1	-0.199%	–
CCCSP(=O)(OCC)SCCC	-0.297% [at 95.7 µM]	–
C[C@@H]1CC[C@@]2(OC1)O[C@H]1[C@@H](O)[C@H]3[C@@H]4CC[C@H]5C[C@@H](O[C@@H]6O[C@H](CO)[C@H](O[C@@H]7O[C@H](CO)[C@@H](O)[C@H](O[C@@H]8OC[C@@H](O)[C@H](O)[C@H]8O)[C@H]7O[C@@H]7O[C@H](CO)[C@@H](O)[C@H](O[C@@H]8O[C@H](CO)[C@@H](O)[C@H](O)[C@H]8O)[C@H]7O)[C@H](O)[C@H]6O)[C@H](O)C[C@]5(C)[C@H]4CC[C@]3(C)[C@H]1[C@@H]2C	0.193% [at 95.7 µM]	–
c1ccc(OCC2CO2)cc1 (stereo not given)	-0.0723%	–
Cc1cc(C)c(C2=C(OC(=O)CC(C)(C)C)C3(CCCC3)OC2=O)c(C)c1	0.0964% [at 95.7 µM]	–
C=CC(=O)OCC(COC(=O)C=C)(COC(=O)C=C)COC(=O)C=C	0.195%	–
S=C(SSC(=S)N1CCCCC1)N1CCCCC1	-0.0106% [at 46 µM]	–
CN(C)S(=O)(=O)N(SC(F)(Cl)Cl)c1ccccc1	-0.269%	–
O=C(O)C1C2CCC(O2)C1C(=O)O (stereo not given)	–	inactive
CC(C)(C)c1ccc(CSc2cnn(C(C)(C)C)c(=O)c2Cl)cc1	-0.0018%	–
c1ccc2c(c1)[nH]c1cnccc12	4.62%	–
ClC1=C(Cl)C2(Cl)C3C(Cl)C(Cl)CC3C1(Cl)C2(Cl)Cl (stereo not given)	–	inactive
CC(C)CC(C)(c1ccc(O)cc1)c1ccc(O)cc1	–	inactive

SMILES	fluorescence, % of triamterene	Potency
c1ccc(Nc2ccc3ccccc3c2)cc1	–	inactive
OC(c1ccc(Cl)cc1)(c1ccc(Cl)cc1)C(Cl)(Cl)Cl	-0.194%	–
N#CC(Cl)Cl	-0.143%	–
ClC1=C(Cl)[C@]2(Cl)[C@@H]3[C@@H]4C[C@@H]([C@H]5O[C@@H]45)[C@@H]3[C@@]1(Cl)C2(Cl)Cl	-0.251%	–
CCCCCCCCCC[N+](C)(C)CCCCCCCCCC	–	inactive
CCCCCCCCc1ccc(O)cc1	0.255%	–
Oc1cc(Cl)c(Cl)c(Cl)c1	0.0031%	–
CCN(CC)c1c([N+](=O)[O-])cc(C(F)(F)F)c(N)c1[N+](=O)[O-]	0.179%	–
CNC(C)Cc1ccc2c(c1)OCO2 (stereo not given)	0.0167% [at 95.7 µM]	–
CCCCCCCCCCCCCCC(Br)C(=O)O (stereo not given)	-0.0589%	–
CN(C)c1ccc(N=Nc2ccccc2)cc1	-0.0505%	–
C[C@@H]1O[C@@H](O[C@@H]2C=C3CC[C@@H]4[C@H](CC[C@]5(C)[C@@H](c6ccc(=O)oc6)CC[C@]45O)[C@@]3(C)CC2)[C@H](O)[C@H](O)[C@H]1O	0.167% [at 18.6 µM]	–
CCCCCCCCCCCCCCCC[N+](C)(C)C	–	inactive
Oc1ccc2ccc3cccc4ccc1c2c34	–	35.5 µM [fluorescent] (active)
ClC(Cl)=C(Cl)Cl	-0.0227%	–
CCN(CC)C(=S)[S-].CCN(CC)C(=S)[S-].[Zn+2]	-0.304%	–
O=C(O)c1cc[c]([Hg][Cl])cc1	-0.0062%	–
Clc1ccc(-c2ccc(Cl)c(Cl)c2Cl)c(Cl)c1Cl	-0.14%	–
CN(C)C(=S)S	–	inactive
CC[C@H](C)[C@H]1O[C@]2(C=C[C@@H]1C)C[C@@H]1C[C@@H](C/C=C(\C)[C@@H](O[C@H]3C[C@H](OC)[C@@H](O[C@H]4C[C@H](OC)[C@@H](O)[C@H](C)O4)[C@H](C)O3)[C@@H](C)/C=C/C=C3\CO[C@@H]4[C@H](O)C(C)=C[C@@H](C(=O)O1)[C@]34O)O2	–	inactive

Reference: PubChem BioAssay (Tox21)
